Source: PubChem (National Center for Advancing Translational Sciences (NCATS))
ELG1 DNA repair: blocks ELG1-dependent DNA repair in HEK293T cells. AID 504467. 330,000 compounds, 2.3% hits. Potency, µM (doses to about 46.1 µM), most hits filed as inhibitors. HEK293T ELG1-luciferase reporter, luminescence, 16 h; DNA damage induced by 5-fluorouridine; also: nearly all actives have a fitted effect of over 55% in size
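5-Fluorouridine DNA damage + compound/DMSO, 2,000 cells/well, 16 h, 37 °C/5% CO2. ONE-Glo, 30 min RT, luminescence. Readout = decrease in reporter signal.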
BRCA1 expr up: activators of BRCA1 expression; MCF7-BRCA1-FFLuc reporter, luminescence, 48 h; response scale: scaled: vehicle 0%, 10 µM genistein 100%; Potency, µM (titrated, usually from 46.1 µM), hits mostly activators; 380,000 compounds, 1.1% hits; AID 624202; also: nearly all actives have a fitted effect of over 80% in size
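48 h compound treatment of MCF7-BRCA1-FFLuc cells (phenol-red free MEM, 37 °C), then 15 min with luciferase substrate and luminescence imaging.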
p53 reactivation: restores transcriptional activity of mutant p53; AID 504706; Potency, µM (doses to about 92.2 µM), actives largely listed as activators; 320,000 compounds, 0.063% hits; H1299 p53-A138V BP100-luciferase reporter, luminescence, 24 h; also: nearly all actives have a fitted effect of over 45% in size
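H1299 (p53-null), stable ts p53-A138V + BP100-Luc; 1000 cells/well, Opti-MEM/10% FBS; cpd 4 pt, 1:5; 24 h, 37 deg C, 5% CO2; detection reagent 10 min RT; luminescence.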
Giardia killer: Giardia lamblia killing | 340,000 compounds, 0.15% hits | activity change, % at 7.66 µM, hits read low | Giardia lamblia trophozoite viability; in the data active = activity change below about -80%; inconclusive = between about -30% and that limit;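 also: parasites exposed to compound for two days anaerobically before the ATP read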
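Giardia lamblia trophozoites (100 cells/well) were incubated with compounds for 48 h at 37 deg C under anaerobic conditions. Viability was read as ATP content by one-step luminescence after 15-30 min at room temperature.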
RORg inh: blocks mouse ROR gamma transcriptional activity; P51450; AID 2551; Potency, µM (titrated, usually from 53.6 µM), most hits filed as inhibitors; Drosophila S2 Gal4-RORgamma UAS-luciferase reporter, 20 h; 310,000 compounds, 5.4% hits; also: nearly all actives have a fitted effect of over 60% in size
Target sequence (P51450 whole entry, looked up, the tested form may be a part): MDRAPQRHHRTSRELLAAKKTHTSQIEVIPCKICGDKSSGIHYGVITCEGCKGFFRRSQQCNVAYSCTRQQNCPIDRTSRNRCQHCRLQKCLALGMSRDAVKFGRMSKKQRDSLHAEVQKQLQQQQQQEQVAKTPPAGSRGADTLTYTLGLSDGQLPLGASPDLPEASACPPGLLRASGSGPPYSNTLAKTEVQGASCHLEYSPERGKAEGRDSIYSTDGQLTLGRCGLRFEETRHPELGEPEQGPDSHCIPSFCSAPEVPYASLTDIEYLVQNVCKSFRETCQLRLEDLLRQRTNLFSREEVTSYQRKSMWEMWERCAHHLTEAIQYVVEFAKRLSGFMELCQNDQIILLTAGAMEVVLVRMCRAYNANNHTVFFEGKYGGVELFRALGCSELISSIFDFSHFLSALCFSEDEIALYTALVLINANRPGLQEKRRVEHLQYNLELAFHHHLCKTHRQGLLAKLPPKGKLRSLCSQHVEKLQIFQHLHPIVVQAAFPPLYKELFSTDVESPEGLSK
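ROR gamma transcriptional activity was tracked as Gal4-UAS luciferase output in stably transfected Drosophila Schneider cells, with compound added 1 hr before 700 uM copper sulfate induction and a 20 hr ambient-temperature incubation.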
Gal4-VP16 FLuc: Gal4-VP16 reporter inhibition counter-screen | Drosophila S2 Gal4-VP16 UAS-luciferase, luminescence, 20 h | Potency, µM (series often up to 53.6 µM), most hits filed as inhibitors | 310,000 compounds, 3.5% hits;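 also: Gal4-VP16 expression switched on by copper sulfate through the metallothionein promoter; nearly all actives have a fitted effect of over 50% in size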
A number is an active result; - = inactive; ? = inconclusive; . = no result shown. Only some compounds are listed: those with a hit (about 7.6% of all), similar ones and a draw of the others. Unless noted, calls follow the shape of the dose curve; as a rule, active = well fitted curve in the direction sought with a large enough effect; inconclusive = small, poorly fitted or top-dose-only effect, or another doubt; inactive = no such curve, though single readings can be large; an effect the other way counts as inactive or inconclusive.

SMILES | ELG1 DNA repair | BRCA1 expr up | p53 reactivation | Giardia killer | RORg inh | Gal4-VP16 FLuc
Fc1ccc(Cn2cccc2C2=NC(c3ccccc3)CO2)cc1 (configuration not stated) | - | - | ? | - | - | -
O=[N+]([O-])c1ccc(/C=N/n2c(C3CCCCC3)n[nH]c2=S)cc1 | - | - | - | - | 1.4µM | ?
CCCn1cc(SCC(=O)Nc2nnc(C)s2)c2ccccc21 | - | - | ? | - | ? | -
CCn1c(CSCc2ccc(F)cc2)nnc1SCC(=O)N1CCN(c2ccccc2)CC1 | 13µM | - | - | - | - | -
CCCCC(=O)Nc1ccc(NC(=S)NC(=O)c2cccs2)cc1OC | - | - | - | - | 10µM | ?
O=[N+]([O-])c1cccc(NC(=S)Nc2nc(-c3ccccc3Cl)cs2)c1 | ? | - | - | - | 2µM | 2.5µM
COc1ccc(-c2nnn3c2nc(NCc2ccc(C)cc2)c2ccccc23)cc1 | . | - | . | . | . | .
COc1ccc2c(c1)C(=O)C1NC(=O)NC(=O)C1(Br)N2 (configuration not stated) | . | - | . | - | . | .
CC(=O)Nc1ccc(S(=O)(=O)Nc2cccc(-c3cn4cccnc4n3)c2)cc1 | - | - | - | - | - | -
C=CCOC(=O)C(C#N)c1nc2ccccc2nc1N1CCN(c2ccccc2OCC)CC1 (configuration not stated) | 14.6µM | - | - | - | - | -
C=CCn1c(NCc2ccc(OC)cc2O)nc2ccccc21 | ? | 13µM | - | - | ? | -
CC1CCC/C(=N/NC(=O)c2ccccc2-n2cccc2)C1 (configuration not stated) | - | - | - | - | - | -
CCOc1ccc(C(=O)NC(=S)Nc2ccccc2N2CCCCC2)cc1[N+](=O)[O-] | - | - | - | - | ? | 0.5µM
Cc1ccccc1C(=O)Nc1cc(NC(=O)c2ccccc2C)cc(C(=O)O)c1 | - | - | . | - | . | .
C/C(=N\NC(=S)NC(C)C)c1cccc([N+](=O)[O-])c1 | - | - | - | - | 1.3µM | 4µM
CC(C)Oc1ccc(C(=O)NC2CCCCC2)cc1 | ? | 4.47µM | - | - | ? | -
Nc1ncc2c(n1)CCN(c1ccc([N+](=O)[O-])cc1)C2 | ? | - | - | - | - | -
Cc1cc(Cl)c(S(N)(=O)=O)cc1OCC(N)=O | - | - | - | - | - | -
S=c1[nH]nc(-c2ccccc2)n1/N=C/C=C/c1ccco1 | - | - | - | - | 2.8µM | 3.2µM
COc1cccc(NC(=O)CN(C)C(=O)c2ccc(N3CCCCC3)c([N+](=O)[O-])c2)c1 | - | - | - | - | . | .
COc1ccc(-c2nc3ccccn3c2Cl)cc1 | ? | - | ? | - | 16µM | ?
COC(=O)Cn1c(O)c(N=NC(=O)c2ccc3c(c2)OCO3)c2ccccc21 | ? | - | - | - | - | -
CCOc1ccc(N2C(=O)CC(Cc3ccc(Br)cc3)C2=O)cc1 (configuration not stated) | - | - | . | - | . | .
CCOc1ccc(N(CC(=O)Nc2cccc(N(C)S(C)(=O)=O)c2)S(=O)(=O)c2ccccc2)cc1 | 13µM | - | - | - | - | -
COc1cc(C(=O)Oc2ccccc2OC(=O)c2cc(OC)c(OC)c(OC)c2)cc(OC)c1OC | . | - | . | - | . | .
SMILES | ELG1 DNA repair | BRCA1 expr up | p53 reactivation | Giardia killer | RORg inh | Gal4-VP16 FLuc
CC1=NN(C(N)=S)C(=O)C1N=Nc1c(Cl)cc([N+](=O)[O-])cc1Cl (configuration not stated) | ? | - | . | - | 0.355µM | 1.58µM
COCCNC(=S)Nc1ccc(Cl)c(Cl)c1 | - | - | - | - | 10µM | ?
Cc1ccc2cccnc2c1NC(=S)NC(=O)c1ccccc1 | - | - | - | - | 1.3µM | 3.5µM
O=C(O)c1cccc(CSc2nnc(-c3ccco3)o2)c1 | ? | - | - | - | ? | ?
CC(C)CNc1nc(N)c([N+](=O)[O-])c(N2CCCCCC2)n1 | 7.3µM | - | - | - | - | ?
NCC(O)COCCC12CC3CC(CC(C3)C1)C2 (configuration not stated) | - | - | - | - | - | -
Cc1cc(O)c(C(C[N+](=O)[O-])c2ccc(Cl)cc2Cl)c(=O)o1 (configuration not stated) | - | - | - | - | 16µM | ?
Cc1ccc(C)c(NC(=S)N(Cc2ccco2)C(C)c2cccs2)c1 (configuration not stated) | - | - | - | - | 2.5µM | 5µM
CN(C)c1ccc(/C=N/NC2=NS(=O)(=O)c3ccccc32)cc1 | - | - | - | - | 4µM | 5.6µM
COc1cc(/C=N\NS(=O)(=O)c2ccccc2)cc(OC)c1OC | - | - | . | - | - | -
O=C(NCCc1ccccc1)c1cccc(Br)c1 | ? | 12.6µM | - | - | - | -
COc1ccc(CC(=O)N(Cc2ccccc2)c2ccccc2)cc1S(=O)(=O)N1CCOCC1 | 16µM | - | - | - | - | -
O=S(=O)(Cc1cc(NCc2ccccc2)nc(-c2ccccn2)n1)c1ccccc1 | ? | - | - | - | 4.5µM | ?
Cc1cc(C(=O)N/N=C/c2ccc(-c3ccc(C)c(Cl)c3)o2)n[nH]1 | - | - | - | - | ? | -
CN(C)CCNC(=O)c1c(CSc2ccccc2)noc1C(=O)NCc1ccccc1 | - | - | - | - | - | -
O=C(NCc1ccccc1Cl)c1cccc2c1C(=O)c1ccc(-c3ccc(OC(F)(F)F)cc3)cc1S2(=O)=O | - | - | - | - | . | .
N#Cc1cc2c(nc1SCc1ccccc1)CCC2 | ? | - | - | - | - | -
CN(Cc1cn(C)nc1-c1ccc(Oc2ccccc2)cc1)Cc1cnc2ccccn12 | ? | - | - | - | 10µM | ?
CN1CCN(S(=O)(=O)c2cccc(C(=O)Nc3sc4c(c3-c3nc5ccccc5[nH]3)CCCC4)c2)CC1 | ? | - | - | ? | - | -
CCc1cc(C(=O)Nc2nc(-c3ccccn3)cs2)sc1C | - | - | - | - | . | .
COc1ccc(C(=O)Nc2ccccc2C(=O)N/N=C/c2ccncc2)cc1OC | ? | - | - | ? | 3.55µM | 5.62µM
Cn1nnnc1-c1cc(Br)ccc1NC(=O)c1ccccc1 | - | - | - | - | - | -
COc1ccc(OCCC(=O)NC2=NCCS2)cc1 | - | - | ? | - | ? | -
COc1ccc2[nH]c(C)c(CCNC(=S)Nc3ccc(C)cc3)c2c1 | ? | - | - | - | - | -
CCNC(=O)/C(C#N)=C/c1c(N2CCN(c3ccccc3)CC2)nc2ccccn2c1=O | - | - | - | - | - | -
COc1ccc(/C=C(/NC(=O)c2ccco2)C(=O)Nc2cccc(C(=O)O)c2)cc1 | - | - | - | - | - | -
